Measured values published in PubChem BioAssay AID1159580 (chemical genetic matrix, 2015).
Values joined by “and” are separate entries in the source; they are usually repeats but may differ in a detail not shown here. Identical values can stand only once. About 2,000 (36%) of roughly 5,500 compounds were called active. Roughly 18% stayed inconclusive and do not appear here. No stated cut-off is given here; in the data, active means normalized growth mostly below about 0.91 (no sharp cut-off); inconclusive means no clear call, values can overlap the other calls; inactive means mostly above about 0.92. This is one part of the list.

Test: chemical genetic growth profiling, strain panel (AID 1159580);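 further: tested at 20 µM; growth read once vehicle control cultures reached saturation at 30 °C; 1 = growth at the plate median or of vehicle wells; lower values mean less growth of the strain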
Conditions: S. cerevisiae deletion strains, growth OD

Measured: normalized growth

NC(N)=NCCCCN=C(N)N
inactive: locus YAL013W, strain DEP1, active compounds read low 0.997 | locus YAL021C, strain ccr4, active compounds read low 0.993 | locus YAL026C, strain drs2, active compounds read low 0.984 | locus YAL030W, strain snc1, active compounds read low 1 | locus YAL040C, strain CLN3, active compounds read low 1.01 | locus YBL061C, strain skt5, active compounds read low 1.01 | locus YBR009C, strain hhf1, active compounds read low 1.01 | locus YBR021W, strain FUR4, active compounds read low 1.04 | locus YBR023C, strain chs3, active compounds read low 1.01 | locus YBR171W, strain sec66, active compounds read low 0.986 | locus YBR229C, strain ROT2, active compounds read low 0.957 | locus YBR231C, strain swc5, active compounds read low 1 | locus YBR279W, strain paf1, active compounds read low 0.992 | locus YCL011C, strain gbp2, active compounds read low 1.01 | locus YCL016C, strain dcc1, active compounds read low 1.01 | locus YCL029C, strain bik1, active compounds read low 0.989 | locus YCL061C, strain MRC1, active compounds read low 1 | locus YCL069W, strain vba3, active compounds read low 0.984 | locus YCR088W, strain abp1, active compounds read low 1 | locus YDL005C, strain med2, active compounds read low 0.998 | locus YDL035C, strain GPR1, active compounds read low 0.985 | locus YDL040C, strain nat1, active compounds read low 1 | locus YDL074C, strain BRE1, active compounds read low 0.957 | locus YDL101C, strain DUN1, active compounds read low 0.953 | locus YDL134C, strain PPH21, active compounds read low 0.995 | locus YDL185W, strain tfp1, active compounds read low 0.968 | locus YDL192W, strain arf1, active compounds read low 0.992 | locus YDR001C, strain nth1, active compounds read low 1 | locus YDR069C, strain doa4, active compounds read low 0.999 | locus YDR101C, strain arx1, active compounds read low 1 | locus YDR137W, strain rgp1, active compounds read low 1.01 | locus YDR150W, strain NUM1, active compounds read low 0.983 | locus YDR159W, strain sac3, active compounds read low 1 | locus YDR162C, strain NBP2, active compounds read low 0.948 | locus YDR195W, strain ref2 0.984 | locus YDR297W, strain sur2, active compounds read low 0.999 | locus YDR318W, strain mcm21, active compounds read low 1.01 | locus YDR334W, strain swr1, active compounds read low 0.99 | locus YDR335W, strain msn5, active compounds read low 0.997 | locus YDR388W, active compounds read low 0.996 | locus YDR392W, strain spt3, active compounds read low 0.946 | locus YDR502C, strain sam2, active compounds read low 0.991 | locus YEL003W, strain gim4, active compounds read low 0.993 | locus YEL037C, strain rad23, active compounds read low 0.964 | locus YEL061C, strain CIN8 (second series), active compounds read low 0.991 | locus YEL061C, strain CIN8, active compounds read low 0.989 | locus YER002W, strain NOP16, active compounds read low 1 | locus YER015W, strain faa2, active compounds read low 0.997 | locus YER016W, strain bim1, active compounds read low 1 | locus YER110C, active compounds read low 0.99 | locus YER111C, strain swi4, active compounds read low 0.99 | locus YER155C, strain BEM2 (second series), active compounds read low 1.01 | locus YER155C, strain BEM2, active compounds read low 1 | locus YER167W, strain BCK2, active compounds read low 1.01 | locus YFR010W, strain ubp6, active compounds read low 0.98 | locus YGL078C, strain dbp3, active compounds read low 0.996 | locus YGL086W, strain mad1, active compounds read low 1.01 | locus YGL167C, strain pmr1, active compounds read low 1.01 | locus YGL173C, strain kem1, active compounds read low 0.995 | locus YGL227W, strain vid30, active compounds read low 1 | locus YGL240W, strain doc1, active compounds read low 1 | locus YGL248W, strain PDE1, active compounds read low 0.994 | locus YGL253W, strain hxk2, active compounds read low 1 | locus YGR078C, strain PAC10, active compounds read low 0.969 and 0.994 | locus YGR135W, strain pre9, active compounds read low 0.982 | locus YGR229C, strain SMI1, active compounds read low 0.999 | locus YGR252W, strain gcn5, active compounds read low 1.03 | locus YHR013C, strain ard1, active compounds read low 1 | locus YHR027C, strain rpn1, active compounds read low 1 | locus YHR030C, strain SLT2, active compounds read low 1 and 0.976 | locus YHR079C, strain IRE1 (second series), active compounds read low 1.01 | locus YHR079C, strain IRE1, active compounds read low 0.986 | locus YHR094C, strain hxt1, active compounds read low 1.01 | locus YHR129C, strain ARP1, active compounds read low 0.994 | locus YHR142W, strain chs7, active compounds read low 1 | locus YHR200W, strain rpn10, active compounds read low 1.01 | locus YIL066C, strain RNR3, active compounds read low 0.969 | locus YIL073C, strain SPO22, active compounds read low 1.03 | locus YIL125W, strain kgd1, active compounds read low 0.992 | locus YIR030C, strain dcg1, active compounds read low 0.993 | locus YJL092W, strain hpr5, active compounds read low 0.999 | locus YJL095W, strain BCK1 (second series), active compounds read low 1.01 | locus YJL095W, strain BCK1, active compounds read low 0.992 and 0.985 | locus YJL115W, strain asf1, active compounds read low 0.993 | locus YJL129C, strain trk1, active compounds read low 1.02 | locus YJL134W, strain LCB3, active compounds read low 0.989 | locus YJL154C, strain vps35, active compounds read low 0.992 | locus YJL164C, strain tpk1, active compounds read low 1.01 | locus YJL166W, strain qcr8, active compounds read low 1.01 | locus YJL168C, strain set2, active compounds read low 0.992 | locus YJL187C, strain SWE1 (second series), active compounds read low 0.969 | locus YJL187C, strain SWE1, active compounds read low 1.01 | locus YJR043C, strain POL32, active compounds read low 1.02 | locus YJR066W, strain TOR1, active compounds read low 0.99 | locus YJR075W, strain HOC1, active compounds read low 0.94
